# Compounds with a hit are over-represented: about 3% of the library has one in this group of screens.
# MITF TRPM1 HTS: activators of MITF-driven TRPM1 promoter activity in SK-MEL-5 cells; hit rate 0.75% among 300,000; SK-MEL-5 TRPM1-promoter luciferase, 24 h; % of positive control, neutral wells = 0; activation, % at 12.5 µM; AID 588334;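 active = mean activation of at least 80% with every replicate also reaching 80%; inconclusive = mean reaches 80% but some replicate falls short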;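 note: 0% = neutral control wells and 100% = parthenolide positive control wells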
# PfHsp90 yeast 2: growth inhibition of yeast expressing Plasmodium Hsp90 | S. cerevisiae expressing PfHsp90, BacTiter-Glo ATP, 48 h; yeast lacking PDR1 and PDR3 efflux regulators | inhibition, % at 9.4 µM | hit rate 0.32% among 310,000;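 active = every replicate shows inhibition above about 80%, whatever the replicate mean, limit read from the data; inconclusive = mean inhibition reaches the set limit but some replicate falls short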;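 note: 0% = DMSO neutral controls and 100% = 20 µM radicicol positive controls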
# Wnt act: activators of Wnt/beta-catenin signaling. hit rate 1.2% among 300,000. activation, % at 9.35 µM. Wnt/beta-catenin reporter cell assay, activator, plate reader. AID 743398; in the data active = activation above about 30%, passing the limit was not always enough; inconclusive = no clear call, values can overlap the other calls;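 note: 0% = neutral control wells and 100% = positive control wells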
# N-glyco inh: blocks N-linked glycosylation in D54 reporter cells | D54 ERlucT glycosylation luciferase reporter, 24 h; percent of 100 nM tunicamycin response | hit rate 0.23% among 360,000 | reporter increase, % at 12.5 µM;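 active = mean luciferase reporter signal, scaled so untreated is 0 and the glycosylation-blocking control 100, at or above a set limit in every replicate; inconclusive = mean reaches the limit but not every replicate does; inactive = mean below the limit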;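 note: luciferase carries N-glycosylation sites so blocking glycosylation raises the light; 0% = median of neutral control wells and 100% = median of 100 nM tunicamycin wells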
# esBAF inh: inhibitors of esBAF chromatin remodeling in mouse ES cells. Bmi1-luciferase knock-in reporter, 24 h; 100% = twice the neutral-well signal. reporter increase, % at 12.5 µM. hit rate 2% among 350,000; in the data active = activation above about 40%; inconclusive = no clear call, values can overlap the other calls;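 note: 0% = median of the plate's neutral control wells and 100% = double that signal; a rise in the Bmi1 reporter signal indicates esBAF inhibition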
# Vif inh: inhibitors of HIV Vif; HEK293T cells, Vif self-association by quenched fluorescence, imaging, 24 h; inhibition, % at 7.49 µM; hit rate 0.35% among 340,000; AID 602346; in the data active = inhibition above about 50%, passing the limit was not always enough; inconclusive = no clear call, values can overlap the other calls; inactive = below about 31%
# * marks the source's active call; other numbers are inactive results; ? = inconclusive; / = not tested or not shown.
SMILES,MITF TRPM1 HTS,PfHsp90 yeast 2,Wnt act,N-glyco inh,esBAF inh,Vif inh
Cc1ccc2ncnc(Nc3cccc(C(=O)O)c3)c2c1,-10,-29,-1,0,/,-8
O=C(Nc1ccccc1Cl)N1C[C@H]2[C@@H](c3ccccc31)[C@H](CO)N2Cc1ccccc1,/,/,/,/,1,/
Cc1cc(NCCCN)nc(-c2ccccc2O)n1,31,10,/,0,45*,-9
Clc1ccccc1N=C1NN=C(c2cccs2)CS1,46,/,-1,-2,66*,-6
O=C(Nc1nccs1)c1ccc(-c2ccccc2[N+](=O)[O-])o1,79,-27,35*,-2,86*,-6
COC(=O)c1nn(-c2cccc(C(F)(F)F)c2)ccc1=O,-14,10,-3,2,-8,/
COc1ccc(-c2nc(-c3ccc(NC(=O)c4ccc(Br)o4)cc3)no2)cc1OC,-2,-9,/,-2,/,-6
CC1CCC(NC(=O)CN2C(=O)c3ccccc3S2(=O)=O)CC1 (stereo not given),0,12,4,-3,-2,59*
COc1cc(OC)cc(-c2cc3ccc(OC)cc3cn2)c1,64,23,16,-1,24,18
CC(=O)c1cccc(Nc2nc(-c3cccnc3)cs2)c1,/,-24,17,0,54*,7
COc1ccc(CC(=O)O/N=C(\N)c2ccccn2)cc1OC,4,-15,5,0,6,3
Cc1ccc(C(=O)C(SC(C)(C)C)n2cncn2)cc1 (stereo not given),/,83*,1,2,-1,-11
Oc1ccc(Br)cc1-c1cc(-c2ccccc2F)[nH]n1,16,-19,15,-2,23,-7
Cc1ccc(C(=O)NC(=S)Nc2cccnc2Cl)cc1,145*,-15,41*,-9,23,-14
COc1ccc(CN2CC(C(N)=O)Oc3ccccc32)cc1F (stereo not given),/,23,-1,-3,2,-5
COC(=O)c1ccc(-c2ccc(/C=N/N3C(=O)C4C5C=CC(CC5)C4C3=O)o2)cc1 (stereo not given),49,0,28,-3,60*,-12
CN1c2ccccc2C(=O)/C(=C\Nc2ncccn2)S1(=O)=O,/,-12,2,1,/,5
COc1ccc(NC(=O)N2CCCc3ccccc32)cc1,23,-27,54*,-1,41*,0
Cc1ccc(S(=O)(=O)N(C(=O)c2ccncc2)c2ccc(OC(=O)c3ccncc3)cc2)c(C)c1,-8,89*,-1,-3,/,-2
O=C(COC(=O)CCSc1ccc(Cl)cc1)NCc1ccco1,-6,-5,0,-7,-2,4
CCOc1ccc2nc(SCC#N)c(C#N)cc2c1,-6,18,82*,18,-8,3
O=S(=O)(NC1CC2CCC1C2)c1ccc2c(c1)OCCO2 (stereo not given),/,21,/,0,4,-5
Brc1ccc(-c2nc(-c3ccccc3)no2)o1,26,-7,50*,-7,24,-7
c1cncc(CSc2ccc(-c3ccc4c(c3)OCO4)nn2)c1,69,/,32*,-1,49*,0
COc1ccc(-c2noc(-c3cccc(Cl)c3)n2)cc1OC,?,21,11,4,49*,-1
SMILES,MITF TRPM1 HTS,PfHsp90 yeast 2,Wnt act,N-glyco inh,esBAF inh,Vif inh
Cc1cc(C)c(-c2csc(NC(=O)C3=COCCO3)n2)c(C)c1,-8,/,0,-2,29,4
Cn1nc(-c2ccc(N3CCOCC3)c(NS(=O)(=O)c3ccc(Cl)cc3)c2)c2ccccc2c1=O,-17,-43,1,7,-2,19
Cc1cccc(C#Cc2ccccc2)n1,76,-1,67*,-4,11,-10
C/C=C/c1cc(OC)c2c(c1)[C@H](C)[C@@H](c1ccc(O)c(OC)c1)O2,-5,/,-1,4,1,6
COc1ccc2c(c1)C(=O)N1[C@H]3c4cc(OC)ccc4OC[C@@H]3[C@H](c3ccccc3)[C@]1(C)C(=O)N2,3,-36,-11,62*,-3,1
CC12CCC(=O)N1C(C(=O)Nc1ccccc1N1CCOCC1)CS2 (stereo not given),-7,-17,1,-2,-8,-7
Cc1ccc(NC(=O)C(=O)NCCCN2CCCC2=O)c(C)c1,31,17,2,2,40,-4
COc1ccccc1NC(=O)c1cc(OC)c(OC)cc1[N+](=O)[O-],-1,14,1,1,-8,24
O=C(Cc1ccccc1F)Nc1ccc(Cl)nc1,/,-10,/,0,9,8
O=C(O)CCCCn1c(SCc2ccccc2Cl)nc2ccsc2c1=O,0,-24,-1,0,/,59*
COc1ccc(-c2noc(-c3ccccc3Cl)n2)cc1OC,86*,-20,0,-4,?,/
CC(C)n1nnnc1SCC(=O)c1ccc2c(c1)OCCO2,77,-7,30,-9,47*,/
COc1ccc(C(=O)/C=C/c2ccc(OC)cc2OC)c(O)c1,93*,/,1,3,88*,-4
CC(C)(C)C(=O)C(Cl)C(=O)Nc1ccccc1 (stereo not given),-4,107*,1,3,/,21
CC1=C(C(=O)OCc2ccccc2)C(c2ccc(Br)cc2)NC(=O)N1CCCCCC(=O)O (stereo not given),63,9,46*,-1,90*,1
O=C(NCCS(=O)(=O)N1CCc2ccccc2C1)c1ccccc1,-5,-4,-1,1,7,-15
Cc1noc(C)c1S(=O)(=O)Nc1ccc2c(c1)C(=O)N([C@H](C)CO)C[C@H](C)[C@H](CN(C)C(=O)NC(C)C)OCCCC[C@@H](C)O2,/,/,-2,2,-3,-14
O=C(/C=C/c1cccc(F)c1)c1ccc(N2CCOCC2)cc1,36,-18,-2,13,13,4
CC(=O)n1nc(-c2ccccc2)cc1-c1ccccc1,53,1,64*,-1,/,-3
Cc1c(C(=O)NC(=S)NCC(C)C)oc2ccccc12,90*,-69,14,1,/,7
CC(c1ccccc1)N1C(=O)OC(C)(C)C1(C)O (stereo not given),0,4,1,3,4,2
O=C(Nc1ccc(Br)cc1F)c1ccc2nsnc2c1,129*,-5,21,-3,?,2
COc1cc2ccccc2cc1C(=O)NC1CCC(C)CC1 (stereo not given),118*,-8,38*,-5,57*,-2
COC(=O)c1ccccc1Sc1c(/C=N/OC(=O)c2ccccc2)c(C(F)(F)F)nn1C,-12,18,/,1,/,2
CCOC(=O)N1CCN(Cc2nc3cc(NC(=O)c4cccs4)ccc3n2CC)CC1,14,1,-1,8,7,4
CCc1cc(C(=O)c2ccc(OC)cc2)c(N)s1,/,-3,39*,1,-2,/
O=C(Nc1ccccc1)C1=C[C@@H](C2CC2)C[C@@H](OCc2ccc(CO)cc2)O1,5,-12,?,0,60*,-4

# Screens from PubChem.
